Source: article PMC4336329 (PLoS ONE, 2015)
In all, about 310,000 compounds went through this assay and about 14,000 (4.5%) showed an effect of 50% or more. The effect is printed as a negative number. The full list was thinned out, with strong results kept by preference.

These compounds were tested against human ether-à-go-go-related gene (hERG) potassium channel (human, UniProt Q12809) (assay: primary screen, population patch clamp on CHO cells stably expressing hERG; higher = less effect of the substance).
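Also: peak tail current of the secondary pulse compared with the same well before compound.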

human ether-à-go-go-related gene (hERG) potassium channel, sequence (Q12809 whole entry, looked up): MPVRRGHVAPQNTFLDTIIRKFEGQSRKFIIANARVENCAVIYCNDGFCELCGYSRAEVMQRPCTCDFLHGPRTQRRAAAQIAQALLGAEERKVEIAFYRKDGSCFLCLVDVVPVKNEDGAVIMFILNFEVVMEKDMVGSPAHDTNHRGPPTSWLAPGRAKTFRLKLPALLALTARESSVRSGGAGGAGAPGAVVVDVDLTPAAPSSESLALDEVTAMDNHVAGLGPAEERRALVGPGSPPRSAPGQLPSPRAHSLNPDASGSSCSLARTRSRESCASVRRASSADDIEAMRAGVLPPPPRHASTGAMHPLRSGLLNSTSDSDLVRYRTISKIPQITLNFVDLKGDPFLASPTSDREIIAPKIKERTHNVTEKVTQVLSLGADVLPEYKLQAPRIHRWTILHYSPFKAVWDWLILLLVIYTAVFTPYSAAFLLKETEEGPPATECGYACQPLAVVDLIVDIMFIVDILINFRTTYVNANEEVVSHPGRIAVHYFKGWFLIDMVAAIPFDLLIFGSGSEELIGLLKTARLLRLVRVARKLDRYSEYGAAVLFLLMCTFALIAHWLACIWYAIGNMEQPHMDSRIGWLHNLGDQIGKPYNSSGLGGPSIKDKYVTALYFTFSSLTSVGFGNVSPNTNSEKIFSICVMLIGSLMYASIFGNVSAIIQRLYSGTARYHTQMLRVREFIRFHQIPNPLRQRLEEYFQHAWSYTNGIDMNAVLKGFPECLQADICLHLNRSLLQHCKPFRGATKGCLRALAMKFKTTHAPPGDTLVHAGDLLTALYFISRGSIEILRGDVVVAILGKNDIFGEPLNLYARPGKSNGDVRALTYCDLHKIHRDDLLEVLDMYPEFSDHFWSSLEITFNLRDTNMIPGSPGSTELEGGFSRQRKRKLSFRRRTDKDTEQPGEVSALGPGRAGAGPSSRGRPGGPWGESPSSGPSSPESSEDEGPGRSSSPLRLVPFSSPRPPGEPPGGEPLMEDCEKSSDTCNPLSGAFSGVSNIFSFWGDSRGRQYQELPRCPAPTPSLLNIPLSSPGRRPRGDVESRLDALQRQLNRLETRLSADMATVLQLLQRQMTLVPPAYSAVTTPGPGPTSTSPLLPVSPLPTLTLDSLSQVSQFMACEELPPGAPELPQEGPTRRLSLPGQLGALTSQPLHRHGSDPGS

Q: CN(C)S(=O)(=O)c1cccc(NC(=O)Cn2cc(C(F)(F)F)cc(Cl)c2=O)c1 was tested. Which “hERG current change (%, negative = inhibition) at 10uM” value did it give?
A: The value was 3.98%.

Q: CCN1CCN(c2ccc(S(=O)(=O)N3CCCCC3)cc2NC(=O)COc2ccc(F)cc2Cl)CC1 was tested. Which “hERG current change (%, negative = inhibition) at 10uM” value did it give?
A: Its value is -65.1%.

Q: For COc1ccc(/C=C(\C#N)C(=O)OCC(=O)Nc2ccc(C(C)(C)C)cc2)cc1, which “hERG current change (%, negative = inhibition) at 10uM” value is on record?
A: Its value is 0.425%.

Q: How did the “hERG current change (%, negative = inhibition) at 10uM” value turn out when COc1ccc(/C=N/n2cnc3c([nH]c4ccccc43)c2=O)cc1CO was run?
A: Its value is 11.2%.

Q: How did the “hERG current change (%, negative = inhibition) at 10uM” value turn out when O=C(Nc1ccc(F)c([N+](=O)[O-])c1)C1CC(=O)N(Cc2ccccc2)C1 (stereo not drawn) was run?
A: Its value is -34.4%.

Q: Nc1nonc1-n1nncc1-c1ccccc1 was tested. Which “hERG current change (%, negative = inhibition) at 10uM” value did it give?
A: Its value is 1.98%.

Q: C=CCNC(=O)/C(=C\c1ccc(Br)cc1)NC(=O)c1ccccc1OC was tested. Which “hERG current change (%, negative = inhibition) at 10uM” value did it give?
A: The value was -51.8%.

Q: With CCc1ccc(-c2cc3c(=O)n(CC(=O)NCCCN4CCN(CC)CC4)nc(C)n3n2)cc1 as the compound, how does the “hERG current change (%, negative = inhibition) at 10uM” value read?
A: Its value is -30%.

Q: With O=C(Nc1cccc2ccccc12)C12CC3CC(C1)CC(n1cnc([N+](=O)[O-])n1)(C3)C2 as the compound, how does the “hERG current change (%, negative = inhibition) at 10uM” value read?
A: The value was -44.5%.

Q: With CC1CCCCC1NC(=O)COc1ncnc2sccc12 (stereo not drawn) as the compound, how does the “hERG current change (%, negative = inhibition) at 10uM” value read?
A: Its value is 3.61%.

Q: For COc1ccccc1CN1CC(C(=O)N2CCCCCCC2)CCC1=O (stereo not drawn), which “hERG current change (%, negative = inhibition) at 10uM” value is on record?
A: The value was 3.22%.

Q: Cc1cc(C)cc(N2CCCn3c2nc2c3c(=O)[nH]c(=O)n2C)c1 was tested. Which “hERG current change (%, negative = inhibition) at 10uM” value did it give?
A: Its value is 13.6%.

Q: With N#C/C(=C\c1ccc(OCc2ccc(Br)cc2)cc1)C(=O)Nc1cccc(C(=O)O)c1 as the compound, how does the “hERG current change (%, negative = inhibition) at 10uM” value read?
A: Its value is 17.8%.

Q: CCOC(=O)CN(C#N)c1nc(C)cc(C)n1 was tested. Which “hERG current change (%, negative = inhibition) at 10uM” value did it give?
A: The value was -7.84%.

Q: CCN(C(=O)CN1C(=O)c2ccc([N+](=O)[O-])cc2C1=O)C1CCS(=O)(=O)C1 (stereo not drawn) was tested. Which “hERG current change (%, negative = inhibition) at 10uM” value did it give?
A: The value was 13.8%.

Q: For CN(C)C(CNC(C(=O)Nc1ccc([N+](=O)[O-])cc1Br)c1ccccc1)c1ccccc1 (stereo not drawn), which “hERG current change (%, negative = inhibition) at 10uM” value is on record?
A: Its value is -66.5%.

Q: Which “hERG current change (%, negative = inhibition) at 10uM” value does the source give for Cn1nc(C(F)(F)F)c(C#N)c1N1CCN(c2cccc(C(F)(F)F)c2)CC1 here?
A: The value was 3.01%.

Q: With O=C(COc1ccc(F)cc1)Nc1ccc(-n2cnnn2)cc1 as the compound, how does the “hERG current change (%, negative = inhibition) at 10uM” value read?
A: The value was -49.5%.

Q: How did the “hERG current change (%, negative = inhibition) at 10uM” value turn out when COc1ccc(OC)c(CN2CCC(CO)(CCOc3ccccc3)CC2)c1 was run?
A: The value was -76.2%.

Q: How did the “hERG current change (%, negative = inhibition) at 10uM” value turn out when COc1ccc(-c2noc(CCC(N)=O)n2)cc1OC was run?
A: Its value is 3.66%.

Q: How did the “hERG current change (%, negative = inhibition) at 10uM” value turn out when CC(C)CCNC(=O)NC(=O)CSc1nnc(-c2ccccc2Br)o1 was run?
A: The value was -5.73%.

Q: How did the “hERG current change (%, negative = inhibition) at 10uM” value turn out when O=S(=O)(Nc1ccc(-c2nnc(SCc3ccc(Cl)cc3)o2)cc1)c1ccccc1 was run?
A: The value was 17.8%.

Q: Which “hERG current change (%, negative = inhibition) at 10uM” value does the source give for C=CCN(c1ccccc1)S(=O)(=O)c1cccc(C(=O)Nc2ncccc2O)c1 here?
A: Its value is 8.35%.

Q: Which “hERG current change (%, negative = inhibition) at 10uM” value does the source give for Cc1ccc(Nc2c(-c3ccccn3)nc3cccc(C)n23)cc1 here?
A: The value was 10.1%.

Q: Which “hERG current change (%, negative = inhibition) at 10uM” value does the source give for COc1ccc(NC(=O)c2cc3c(=O)n4ccccc4nc3n2C)cc1OC here?
A: The value was 13.7%.

Q: With COc1ccc(Cn2c(-c3ccco3)nc3c(c(=O)c4ccccc4n3C)c2=O)cc1 as the compound, how does the “hERG current change (%, negative = inhibition) at 10uM” value read?
A: The value was -35.3%.

Q: For CCn1c(SCc2ccc(OC)c(F)c2)nc2ccccc2c1=O, which “hERG current change (%, negative = inhibition) at 10uM” value is on record?
A: Its value is 23.4%.

Q: With CCc1ccc2nc(N(CCCN(C)C)C(=O)c3ccc(S(=O)(=O)N4CCCC4)cc3)sc2c1.Cl as the compound, how does the “hERG current change (%, negative = inhibition) at 10uM” value read?
A: Its value is -67.7%.

Q: How did the “hERG current change (%, negative = inhibition) at 10uM” value turn out when COC(=O)CS(=O)(=O)c1cc(Br)cc2c1N(C(C)=O)CC2 was run?
A: The value was 5.36%.

Q: With Cc1ccc(NC(=O)N2CCC(NC(=O)c3ccco3)CC2)cc1 as the compound, how does the “hERG current change (%, negative = inhibition) at 10uM” value read?
A: Its value is 4.55%.

Q: For O=C1CCCCC1C(Nc1ccc(Br)cc1)c1ccccc1 (stereo not drawn), which “hERG current change (%, negative = inhibition) at 10uM” value is on record?
A: The value was 4.34%.

Q: How did the “hERG current change (%, negative = inhibition) at 10uM” value turn out when O=C(NCc1ccc(F)cc1)C1CC(=O)N(Cc2ccco2)C1 (stereo not drawn) was run?
A: The value was -17%.

Q: CCOC(=O)c1c(C)[nH]c(C)c1C(=O)COC(=O)c1nc2nccc(C)n2n1 was tested. Which “hERG current change (%, negative = inhibition) at 10uM” value did it give?
A: The value was 24.8%.

Q: How did the “hERG current change (%, negative = inhibition) at 10uM” value turn out when Cc1cc(N2CCCC2)ccc1C=C(C#N)C#N was run?
A: Its value is -13.2%.

Q: CCS(=O)(=O)N1CCN(c2ncnc3sc(C)c(C)c23)CC1 was tested. Which “hERG current change (%, negative = inhibition) at 10uM” value did it give?
A: The value was -53.7%.

Q: For COc1ccc(C(=O)/C=C/C(=O)N(Cc2ccccc2)C(C(=O)NC2CCCCC2)c2ccncc2)c(O)c1 (stereo not drawn), which “hERG current change (%, negative = inhibition) at 10uM” value is on record?
A: The value was -19.3%.

Q: O=C(C1CCCN(Cc2ccccc2[N+](=O)[O-])C1)N1CCCC1.O=C(O)C(=O)O (stereo not drawn) was tested. Which “hERG current change (%, negative = inhibition) at 10uM” value did it give?
A: Its value is 11.4%.

Q: Cc1ccc2c(C)c(C(=O)N3CCN(C4CCS(=O)(=O)C4)CC3)oc2c1C (stereo not drawn) was tested. Which “hERG current change (%, negative = inhibition) at 10uM” value did it give?
A: Its value is -4.49%.

Q: How did the “hERG current change (%, negative = inhibition) at 10uM” value turn out when Cc1cc(C)cc(OCC(=O)NNC(=O)CCN2C(=O)c3ccccc3C2=O)c1 was run?
A: Its value is -14.8%.

Q: Which “hERG current change (%, negative = inhibition) at 10uM” value does the source give for CC(=O)c1cccc(CN2CCCC(C(=O)Nc3cccc(-n4cccn4)c3)C2)c1 (stereo not drawn) here?
A: The value was -23.9%.

Q: How did the “hERG current change (%, negative = inhibition) at 10uM” value turn out when O=[N+]([O-])c1ccccc1/C=C/CN1CCCCC1 was run?
A: The value was -6.44%.

Q: For Cc1ccc(OCc2nnc(SCC(=O)Nc3ccc4c(c3)OCCO4)n2Cc2ccco2)cc1, which “hERG current change (%, negative = inhibition) at 10uM” value is on record?
A: Its value is 6.31%.

Q: How did the “hERG current change (%, negative = inhibition) at 10uM” value turn out when N/C(Cc1ccc([N+](=O)[O-])cc1)=N\OC(=O)c1ccccc1Br was run?
A: Its value is -57.7%.

Q: With COc1ccc(C(=O)N/C(=C\c2ccccc2)C(=O)NCCCn2ccnc2)cc1 as the compound, how does the “hERG current change (%, negative = inhibition) at 10uM” value read?
A: The value was -55.8%.

Q: With O=C(c1ccncc1)N1CCN(S(=O)(=O)c2cccc(F)c2)CC1 as the compound, how does the “hERG current change (%, negative = inhibition) at 10uM” value read?
A: The value was 7.6%.

Q: With Cc1cc(C)n2c(Br)c(CSc3nc4ccccc4o3)nc2n1 as the compound, how does the “hERG current change (%, negative = inhibition) at 10uM” value read?
A: Its value is -63.9%.

Q: How did the “hERG current change (%, negative = inhibition) at 10uM” value turn out when Cc1nn(C)cc1CNC(=O)C1C2CCC(O2)C1C(=O)O (stereo not drawn) was run?
A: The value was 23.7%.

Q: How did the “hERG current change (%, negative = inhibition) at 10uM” value turn out when Cc1cccc(OCC(=O)NCC(=O)n2nc(C)cc2C)c1 was run?
A: The value was 10.5%.

Q: Cc1c(C)n2c(SCC(=O)N3CC(C)OC(C)C3)nnc2[nH]c1=O (stereo not drawn) was tested. Which “hERG current change (%, negative = inhibition) at 10uM” value did it give?
A: The value was 9.45%.

Q: For CCn1cc(C(=O)O)c(=O)c2cc(F)c(N3CCN(C(=S)NC(=O)c4ccccc4)CC3)cc21, which “hERG current change (%, negative = inhibition) at 10uM” value is on record?
A: Its value is 13.7%.

Q: How did the “hERG current change (%, negative = inhibition) at 10uM” value turn out when CC1=CN2C(=NC(=O)CC2(C)C(=O)N(CC(=O)NC2CCCC2)Cc2ccccc2)C=C1 (stereo not drawn) was run?
A: The value was 9.32%.

Q: For CC(C)(C)c1ccc(C(=O)N2CCN(CCNC(=O)C(=O)Nc3ccc(F)cc3)CC2)cc1, which “hERG current change (%, negative = inhibition) at 10uM” value is on record?
A: Its value is -52.5%.

Q: For COc1ccc(C(=O)OCC(=O)NC2CC2)cc1S(=O)(=O)N(C)Cc1ccccc1, which “hERG current change (%, negative = inhibition) at 10uM” value is on record?
A: The value was -53.8%.

Q: How did the “hERG current change (%, negative = inhibition) at 10uM” value turn out when O=C(NCCc1ccccc1)c1ccccc1F was run?
A: The value was 24.5%.

Q: Cc1nn(Cc2ccccc2)c(C)c1C(=O)OCC(=O)Nc1cccc(S(N)(=O)=O)c1 was tested. Which “hERG current change (%, negative = inhibition) at 10uM” value did it give?
A: Its value is -0.587%.

Q: COc1ccc(CNC(=O)c2cc3c(=O)n4ccccc4nc3n(CC3CCCO3)c2=N)cc1 (stereo not drawn) was tested. Which “hERG current change (%, negative = inhibition) at 10uM” value did it give?
A: The value was -72.5%.

Q: How did the “hERG current change (%, negative = inhibition) at 10uM” value turn out when Cc1ccc2c(c1)c1c3n2CCN(CC(N)=O)C3CCC1 (stereo not drawn) was run?
A: The value was 25.6%.

Q: For COc1cc(OC)cc(-c2nnc(SCC(=O)N3CCOCC3)o2)c1, which “hERG current change (%, negative = inhibition) at 10uM” value is on record?
A: The value was 9.82%.

Q: With CN1CCN(C(=O)/C(=C\c2ccccc2)c2ccccc2)CC1 as the compound, how does the “hERG current change (%, negative = inhibition) at 10uM” value read?
A: The value was -59.9%.

Q: Which “hERG current change (%, negative = inhibition) at 10uM” value does the source give for CCOc1ccc(S(=O)(=O)NCC(c2ccc3c(c2)OCO3)N2CCN(C)CC2)cc1 (stereo not drawn) here?
A: Its value is -59.2%.
